Laboratory results taken from PubChem BioAssay AID999 (SRMLSC, 2007).
Values without a mark were called inactive. Active and inactive are the calls of the source.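 The calls were made as follows: active = viability at or below 21.59%, 3 SD under the median of tested compounds; inactive = the rest.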

experiment: viability loss in PTEN-deleted cells – cell-based, validation, diverse DP compound set (AID 999); conditions: HCT116 PTEN-null viability, CellTiter-Glo, 60 h; at 10 µM; stronger effect = lower value;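 also: 100% = median luminescence of untreated cell control wells and 0% = no signal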

Which viability does the source give for CSC(=S)NCc1c[nH]c2ccccc12 here?
The viability was 91.6%.

With C[C@@H]1O[C@@H](OC2CC(O)C3(CO)C4C(CCC3(O)C2)C2(O)CCC(C3=CC(=O)OC3)C2(C)C[C@H]4O)[C@H](O)[C@H](O)[C@H]1O (some centres undefined) as the molecule, how does the viability read?
The viability was 106%.

With O=C1C=C2C=C[C@@H]3C[C@@]2(O1)[C@H]1CCCCN31 as the molecule, how does the viability read?
Its viability is 79.4%.

Which viability does the source give for NCCc1c[nH]c2ccc(O)cc12 here?
Its viability is 98.1%.

Which viability does the source give for O[C@H]1[C@H](O)[C@@H](O)CN2CC[C@H](O)[C@H]12 here?
Its viability is 97.8%.

For COC1=C[C@@H]2[C@@H]3Cc4ccc(OC)c(O)c4[C@]2(CCN3C)CC1=O, which viability is on record?
Its viability is 96%.

With C=C(C)[C@H]1CN[C@H](C(=O)O)[C@H]1CC(=O)O as the molecule, how does the viability read?
The viability was 99.8%.

Which viability does the source give for CCCCCCCCCCCCCC(=O)O[C@@H]1[C@@H](C)[C@@]2(O)[C@@H](C=C(CO)C[C@]3(O)C(=O)C(C)=C[C@@H]23)[C@@H]2C(C)(C)[C@]12OC(C)=O here?
Its viability is 53.1%.

For C=CCN1CC[C@]23c4c5ccc(O)c4O[C@H]2C(=O)CC[C@@]3(O)[C@H]1C5, which viability is on record?
The viability was 89.3%.

For COC(=O)C(O)C(O)(CCC(C)C)C(=O)OC1C(OC)=CC23CCCN2CCc2cc4c(cc2C13)OCO4 (centres undefined), which viability is on record?
Its viability is 26.2%.

Which viability does the source give for CCCN1CCC[C@@H]2Cc3cn[nH]c3C[C@H]21 here?
The viability was 105%.

For CC[C@@]1(O)C(=O)OCc2c1cc1n(c2=O)-c2cc3ccccc3nc2C1, which viability is on record?
The viability was 24.7%.

Which viability does the source give for CC/C(=C(\c1ccccc1)c1ccc(OCCN(C)C)cc1)c1ccccc1 here?
The viability was 35.9%.

With C[C@H]1CCC/C=C/C2C[C@H](O)C[C@H]2[C@H](O)/C=C/C(=O)O1 (some centres undefined) as the molecule, how does the viability read?
The viability was 58.2%.

With CCCC[C@H]1C(=O)O[C@H](C)[C@H](NC(=O)c2cccc(NC=O)c2OC)C(=O)O[C@@H](C)[C@@H]1OC(=O)CC(C)C as the molecule, how does the viability read?
Its viability is 93.3%.

For CC1=C2[C@H]3OC(=O)[C@@H](C)[C@@H]3CC[C@@]2(C)C=CC1=O, which viability is on record?
The viability was 95.7%.

With CC(C)c1cc2c(c(O)c1O)[C@@]1(C(=O)O)CCCC(C)(C)[C@@H]1CC2 as the molecule, how does the viability read?
The viability was 97.5%.

Which viability does the source give for CNc1ccc2oc(C[C@@H]3OC4(CC[C@@H]3C)O[C@H](C(C)C(=O)c3ccc[nH]3)[C@H](C)C[C@H]4C)nc2c1C(=O)O (some centres undefined) here?
The viability was 3.3% (active).

With Nc1ccncc1 as the molecule, how does the viability read?
The viability was 100%.

With C[C@@H]1CC[C@H]2[C@@H](C)C(=O)O[C@@H]3OC4(C)CC[C@@H]1[C@]32OO4 as the molecule, how does the viability read?
The viability was 71.5%.

Which viability does the source give for O=C1CCC[C@H]2[C@@H]3CCCN4CCC[C@H](CN12)[C@H]34 here?
Its viability is 105%.

Which viability does the source give for C[C@]12CC[C@@H](O)C[C@@H]1CC[C@@H]1[C@@H]2CC[C@]2(C)C(=O)CC[C@@H]12 here?
The viability was 98.8%.

For O=C1C=CC(=O)C(Cl)=C1, which viability is on record?
The viability was 95.1%.

Which viability does the source give for CC(=O)O[C@H]1[C@H]2[C@@H](OC(=O)Cc3ccccc3)[C@@H](C)C[C@]2(OC(C)=O)C(=O)/C(C)=C/[C@@H]2[C@H](CC[C@@]13CO3)C2(C)C here?
Its viability is 68.9%.

Which viability does the source give for CN(C)[C@@H]1C(=O)C(C(N)=O)=C(O)[C@@]2(O)C(=O)C3=C(O)c4c(O)cccc4[C@@](C)(O)C3CC12 (some centres undefined) here?
The viability was 97.1%.

With N#CC(C#N)=Cc1ccc([N+](=O)[O-])c(O)c1 as the molecule, how does the viability read?
The viability was 108%.

Which viability does the source give for CN1C[C@H](CNC(=O)OCc2ccccc2)C[C@@H]2c3cccc4c3c(cn4C)C[C@H]21 here?
Its viability is 75.3%.

With N#Cc1nn(-c2c(Cl)cc(C(F)(F)F)cc2Cl)c(N)c1S(=O)C(F)(F)F (centres undefined) as the molecule, how does the viability read?
Its viability is 85.6%.

For NCC(CC(=O)O)c1ccc(Cl)cc1 (centres undefined), which viability is on record?
Its viability is 94.7%.

Which viability does the source give for CCN1C[C@@]2(COC)C3[C@@H](OC)[C@H]4C1[C@@]3(C1C[C@]3(O)C(OC)[C@H](O)[C@@]4(OC(C)=O)C1[C@H]3OC(=O)c1ccccc1)[C@H](OC)C[C@H]2O (some centres undefined) here?
Its viability is 89.3%.

With N#CC(C#N)=Cc1cc(O)c(O)c([N+](=O)[O-])c1 as the molecule, how does the viability read?
The viability was 106%.

Which viability does the source give for CC(C)(C)[C@]1(O)C[C@@H]2OC(=O)CC23C(=O)O[C@@H]2OC(=O)[C@H](O)C231 (some centres undefined) here?
Its viability is 93.3%.

For OCC1CCCN2CCCCC12 (centres undefined), which viability is on record?
Its viability is 106%.

For COC[C@H]1OC(=O)c2coc3c2[C@@]1(C)C1=C(C3=O)C2CCC(=O)[C@@]2(C)C[C@H]1OC(C)=O (some centres undefined), which viability is on record?
The viability was 78.4%.
